In PubChem BioAssay (NCI):
Values joined by “and” are separate entries in the source; they are usually repeats but may differ in a detail not shown here. Equal entries are not always repeated. The panel holds about 83,000 compounds, 20% with a hit somewhere; the sample as a whole holds those more often.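 Interpretation: 100, growth as untreated; towards 0, rising growth inhibition; 0, no net growth; 0 to -100, cell death. Compounds scoring below 10 were considered active.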 Active and inactive are the calls of the source.

Tests used:
Assay in all cases: NCI-60 one-dose screen, 48 h (100 = growth as untreated, 0 = no growth, -100 = all killed)
HCT-15 colon = test system: HCT-15 colon
HT29 colon = test system: HT29 colon
SNB-75 CNS = test system: SNB-75 CNS
SNB-19 CNS = test system: SNB-19 CNS
U251 CNS = test system: U251 CNS
PC-3 prostate = test system: PC-3 prostate
SK-MEL-5 melanoma = test system: SK-MEL-5 melanoma
UACC-62 melanoma = test system: UACC-62 melanoma
LOX IMVI melanoma = test system: LOX IMVI melanoma
SK-MEL-28 melanoma = test system: SK-MEL-28 melanoma

Measured: growth

CN(C)c1ccc2nc3ccc(=O)cc-3sc2c1
inactive: HCT-15 colon; 10 µM unless noted 36.2% and 37.2% | HT29 colon; 10 µM unless noted 39.9% and 40.7% | SNB-75 CNS; 10 µM unless noted 94.9% and 36.7% | SNB-19 CNS; 10 µM unless noted 55.8% and 45.9% | U251 CNS; 10 µM unless noted 21.2% and 33.3% | PC-3 prostate; 10 µM unless noted 29.7% and 33% | UACC-62 melanoma; 10 µM unless noted 32.5% and 32.9%
active: SK-MEL-5 melanoma; 10 µM unless noted -94.8% and -89.9% | LOX IMVI melanoma; 10 µM unless noted 5.56% and 5.52%

c1ccc(Cc2cccc[n+]2C(c2ccccc2)c2ccccc2)cc1
inactive: HCT-15 colon; 10 µM unless noted 93.1% | HT29 colon; 10 µM unless noted 31.8% | SNB-75 CNS; 10 µM unless noted 50.8% | SNB-19 CNS; 10 µM unless noted 58.1% | U251 CNS; 10 µM unless noted 42.5% | PC-3 prostate; 10 µM unless noted 35.8% | SK-MEL-5 melanoma; 10 µM unless noted 14.5% | UACC-62 melanoma; 10 µM unless noted 37.7% | LOX IMVI melanoma; 10 µM unless noted 58.2%

O=C(/C=C/c1ccccc1)c1cccs1
inactive: HCT-15 colon; 10 µM unless noted 95.1% and 95.5% | HT29 colon; 10 µM unless noted 99.8% and 90.7% | SNB-75 CNS; 10 µM unless noted 102% and 97.3% | SNB-19 CNS; 10 µM unless noted 93.6% and 104% | U251 CNS; 10 µM unless noted 80.8% and 85.9% | PC-3 prostate; 10 µM unless noted 90.8% and 103% | SK-MEL-5 melanoma; 10 µM unless noted 101% and 100% | UACC-62 melanoma; 10 µM unless noted 92.9% and 99.6% | LOX IMVI melanoma; 10 µM unless noted 82.1% and 64.5%

CC(=O)/C=C/c1ccc(OCc2ccc(Cl)cc2)cc1
active: SK-MEL-5 melanoma; 100 µM -37%
inactive: HCT-15 colon; 10 µM 96.7% | HCT-15 colon; 100 µM 42% | HT29 colon; 10 µM 94.3% | HT29 colon; 100 µM 36.2% | SNB-75 CNS; 10 µM 91% | SNB-75 CNS; 100 µM 35.6% | SNB-19 CNS; 10 µM 105% | SNB-19 CNS; 100 µM 51.7% | U251 CNS; 10 µM 88.3% | U251 CNS; 100 µM 33.9% | PC-3 prostate; 10 µM 90% | PC-3 prostate; 100 µM 36.1% | SK-MEL-5 melanoma; 10 µM 97.7% | UACC-62 melanoma; 10 µM 95.5% | UACC-62 melanoma; 100 µM 24.6% | LOX IMVI melanoma; 10 µM 86.7% | LOX IMVI melanoma; 100 µM 32.2% | SK-MEL-28 melanoma; 10 µM 112% | SK-MEL-28 melanoma; 100 µM 26.1%

CCOc1ccccc1NC(=O)c1cc2ccccc2cc1O
inactive: HCT-15 colon; 10 µM unless noted 45.4% | HT29 colon; 10 µM unless noted 99.8% | SNB-75 CNS; 10 µM unless noted 87.7% | SNB-19 CNS; 10 µM unless noted 52.9% | U251 CNS; 10 µM unless noted 24.4% | PC-3 prostate; 10 µM unless noted 20.9% | SK-MEL-5 melanoma; 10 µM unless noted 25.6% | UACC-62 melanoma; 10 µM unless noted 21.2% | LOX IMVI melanoma; 10 µM unless noted 51.1%

Cc1c(C(C)(C)O)cn2ncnc(Oc3ccc(NC(=O)Nc4ccc(Cl)c(C(F)(F)F)c4)cc3)c12
inactive: HCT-15 colon; 10 µM unless noted 36.8% | HT29 colon; 10 µM unless noted 34.6% | SNB-75 CNS; 10 µM unless noted 33.8% | SNB-19 CNS; 10 µM unless noted 30.8% | U251 CNS; 10 µM unless noted 31.8% | PC-3 prostate; 10 µM unless noted 21.5% | SK-MEL-5 melanoma; 10 µM unless noted 56.2% | UACC-62 melanoma; 10 µM unless noted 55.5%
active: LOX IMVI melanoma; 10 µM unless noted -9.63%

CCOC(=O)C1=C(C)NC(=O)NC1c1c(Cl)n(-c2ccccc2)c2ccccc12 (configuration not stated)
inactive: HCT-15 colon; 10 µM unless noted 85.8% | HT29 colon; 10 µM unless noted 80.7% | SNB-75 CNS; 10 µM unless noted 84.8% | SNB-19 CNS; 10 µM unless noted 83.9% | U251 CNS; 10 µM unless noted 89.2% | PC-3 prostate; 10 µM unless noted 56.7% | SK-MEL-5 melanoma; 10 µM unless noted 75.4% | UACC-62 melanoma; 10 µM unless noted 68.4% | LOX IMVI melanoma; 10 µM unless noted 89.3%

CCCCCCCCCCCCCCCC[N+](C)(C)CCN(Cc1ccc(OC)cc1)c1ncccn1
-76.8% (active) and 23.8% (inactive): LOX IMVI melanoma; 10 µM unless noted
8.82% (active) and 39.8% (inactive): SK-MEL-5 melanoma; 10 µM unless noted
-48.7% (active) and 41.9% (inactive): SNB-19 CNS; 10 µM unless noted
-78% (active) and 15.4% (inactive): PC-3 prostate; 10 µM unless noted
-82.5% (active) and 29.2% (inactive): U251 CNS; 10 µM unless noted
-39.6% (active) and 19% (inactive): UACC-62 melanoma; 10 µM unless noted
-100% (active) and 18.2% (inactive): HT29 colon; 10 µM unless noted
inactive: HCT-15 colon; 10 µM unless noted 74.4% and 94.5% | SNB-75 CNS; 10 µM unless noted 51.9% and 13%

O=C1CCCCN1CCCCC#Cc1cccc(C#Cc2cccnc2)c1
inactive: HCT-15 colon; 10 µM unless noted 44.7% | HT29 colon; 10 µM unless noted 86.5% | SNB-75 CNS; 10 µM unless noted 79.5% | SNB-19 CNS; 10 µM unless noted 78.3% | U251 CNS; 10 µM unless noted 72.4% | PC-3 prostate; 10 µM unless noted 61.5% | SK-MEL-5 melanoma; 10 µM unless noted 62.6% | UACC-62 melanoma; 10 µM unless noted 36.3% | LOX IMVI melanoma; 10 µM unless noted 95.8%

C=CCN1C=CC(=O)[C@H](O[Si](C)(C)C(C)(C)C)[C@@H]1/C=C/c1ccccc1
active: HCT-15 colon; 10 µM unless noted -70.7% [100 µM] | HT29 colon; 10 µM unless noted -73% [100 µM] | SNB-75 CNS; 10 µM unless noted -87.9% [100 µM] | SNB-19 CNS; 10 µM unless noted -92% [100 µM] | U251 CNS; 10 µM unless noted -39.6% [100 µM] | PC-3 prostate; 10 µM unless noted -76.2% [100 µM] | SK-MEL-5 melanoma; 10 µM unless noted -84.9% [100 µM] | UACC-62 melanoma; 10 µM unless noted -78.2% [100 µM] | LOX IMVI melanoma; 10 µM unless noted -43.9% [100 µM] | SK-MEL-28 melanoma; 10 µM unless noted -68.2% [100 µM]

CC/C(=C(/c1ccc(O)cc1)c1ccc(OCCN2CCCCCC2)cc1)c1ccc(Cl)cc1
inactive: HCT-15 colon; 10 µM unless noted 31.5% | HT29 colon; 10 µM unless noted 14.2% | SNB-75 CNS; 10 µM unless noted 88.7% | SNB-19 CNS; 10 µM unless noted 80.2% | U251 CNS; 10 µM unless noted 50.7% | PC-3 prostate; 10 µM unless noted 27.8% | SK-MEL-5 melanoma; 10 µM unless noted 67% | UACC-62 melanoma; 10 µM unless noted 83.2% | LOX IMVI melanoma; 10 µM unless noted 67.7% | SK-MEL-28 melanoma; 10 µM unless noted 58.5%

Clc1cccc(Nc2ncnc3ccc(-c4cncc(-n5cnnn5)c4)cc23)c1
inactive: HCT-15 colon; 10 µM unless noted 70.2% | HT29 colon; 10 µM unless noted 74% | SNB-75 CNS; 10 µM unless noted 59.9% | SNB-19 CNS; 10 µM unless noted 79.5% | U251 CNS; 10 µM unless noted 76.1% | PC-3 prostate; 10 µM unless noted 42.9% | SK-MEL-5 melanoma; 10 µM unless noted 65.8% | UACC-62 melanoma; 10 µM unless noted 85.3% | LOX IMVI melanoma; 10 µM unless noted 70.3% | SK-MEL-28 melanoma; 10 µM unless noted 97.3%
